# Laboratory results: PubChem BioAssay (NCATS)
# Where “and” joins values, the source holds several entries; their conditions need not be identical. Identical values can stand only once. A number with no mark means an inactive call. Records with an inconclusive call do not appear. Entries that show only a call come without a potency. Calls of active or inactive are those of the source. Unless noted, no rule for the calls is given here.
# Key:
# astro = control astrocytes; experiment: Drug repurposing screens with cells derived from glioblastoma tumor samples (AID 1345199; active = well fitted inhibition curve with a large enough effect; also: nearly all actives have a fitted effect of over 40% in size); settings: viability, ATP luminescence, 48 h; series mostly up to 45.9 µM
# How it was run: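 Four patient lines of CD133+ GBM neurospheres were screened at several concentrations; hits were retested in those lines plus three slower-growing GBM lines, using 48-hour treatment and ATP-based viability.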
# [1] = target: Nuclear receptor subfamily 1 group I member 2 (Rattus norvegicus) (UniProt Q9R1A7); experiment: qHTS assay for small molecule activators of the rat pregnane X receptor (rPXR) signaling pathway (AID 651751); settings: rPXR reporter cells, luciferase (One-Glo), 24 h
# Nuclear receptor subfamily 1 group I member 2 (Rattus norvegicus), sequence (Q9R1A7 whole entry, looked up): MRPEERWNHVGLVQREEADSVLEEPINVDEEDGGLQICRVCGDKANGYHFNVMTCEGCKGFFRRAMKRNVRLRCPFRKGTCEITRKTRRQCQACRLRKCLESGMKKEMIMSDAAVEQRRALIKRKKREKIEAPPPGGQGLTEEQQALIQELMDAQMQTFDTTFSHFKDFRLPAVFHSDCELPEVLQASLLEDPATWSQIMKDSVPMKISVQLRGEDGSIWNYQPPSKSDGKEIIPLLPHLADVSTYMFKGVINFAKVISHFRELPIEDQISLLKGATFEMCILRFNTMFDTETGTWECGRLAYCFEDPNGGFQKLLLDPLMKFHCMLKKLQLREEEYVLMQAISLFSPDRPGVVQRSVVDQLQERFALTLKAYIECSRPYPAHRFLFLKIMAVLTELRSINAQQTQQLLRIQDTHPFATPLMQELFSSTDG
# [2] = qHTS assay for small molecule activators of the human pregnane X receptor (PXR) signaling pathway (AID 720659)
Structure (SMILES),Potency (astro),max response [1],outcome [2]
CCCCCCCCCCCCCCCC(=O)O,inactive,-0.866%,inactive
O=C(O)c1ccc(S(=O)(=O)N(Cl)Cl)cc1,inactive,3.23%,inactive
CC(C)(C)CC(C)(C)c1ccc(O)c(-n2nc3ccccc3n2)c1,inactive,0.874%,
CN(C)C(=O)Nc1ccc(Cl)c(Cl)c1,inactive,5.92%,inactive
OC[C@H]1O[C@@H]2O[C@H]3[C@H](O)[C@@H](O)[C@@H](O[C@H]4[C@H](O)[C@@H](O)[C@@H](O[C@H]5[C@H](O)[C@@H](O)[C@@H](O[C@H]6[C@H](O)[C@@H](O)[C@@H](O[C@H]7[C@H](O)[C@@H](O)[C@@H](O[C@H]8[C@H](O)[C@@H](O)[C@@H](O[C@H]1[C@H](O)[C@H]2O)O[C@@H]8CO)O[C@@H]7CO)O[C@@H]6CO)O[C@@H]5CO)O[C@@H]4CO)O[C@@H]3CO,inactive,-1.43%,inactive
Cc1ccc(O)c([C@H](CCN(C(C)C)C(C)C)c2ccccc2)c1,inactive,,
CCOc1ccc(NC(C)=O)cc1,,2.72% and -0.111%,inactive
CCCCC(CC)CN1CN(CC(CC)CCCC)CC(C)(N)C1 (stereo not given),inactive,,
CCCCCCCCCCCCCCCCO,inactive,0.781%,inactive
NCCNc1cccc2ccccc12,inactive,-3.2% and 4.24%,
NS(=O)(=O)Cc1noc2ccccc12,inactive,,
Cc1cn([C@H]2C[C@H](F)[C@@H](CO)O2)c(=O)[nH]c1=O,inactive,,
